According to PubChem BioAssay:
Active and inactive are the calls of the source. Unless noted, how the calls were made is not given here.

Assays:
[1] = test system: Wnt5a (protein binding on small-molecule microarray); assay: small molecules binding Wnt5a protein – biophysical, small-molecule microarray, 635/667 nm fluorescence, primary screen (AID 1142); conditions: 635 nm fluorescence, higher = more signal;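 further: fluorescence read at 667 nm with signal to noise per printed feature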
[2] = ATP-based viability of Huh7 replicon cells – cell-based, CellTiter-Glo luminescence, basal, 48 h, cytotoxicity control for HCV replication inhibitor project, primary screen (AID 1143); conditions: higher = more signal, called active from +8 up or from −8 down;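 further: Huh7 hepatoma cells carrying a hepatitis C replication reporter with no stimulus; test concentration not given here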
[3] = Pseudomonas biofilm growth suppression – PAO1 strain, BacTiter-Glo luminescence, LB-PBS, primary screen (AID 1144); conditions: P. aeruginosa PAO1 biofilm, 12 h, higher = more signal
[4] = basal CRE-LacZ reporter activity in PC12 – cell-based, unstimulated, primary screen (AID 1145); conditions: no forskolin, luminescence, 4.5 h, higher = more signal, called active from +8 up or from −8 down
[5] = forskolin-driven CRE-LacZ activity in PC12 – cell-based, CRE-LacZ reporter, forskolin-stimulated, primary screen (AID 1146); conditions: luminescence, 4.5 h, higher = more signal, called active from +8 up or from −8 down;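 further: PC12 cells with 6xCRE LacZ reporter stimulated by forskolin 10 µM; beta-galactosidase reporter signal reflecting CREB driven transcription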
[6] = biological target: Streptavidin (Streptomyces avidinii) (UniProt P22629); assay: compounds binding control protein streptavidin – biophysical, small-molecule microarray, 635/667 nm fluorescence, artefact control for SMM compound annotation, primary screen (AID 1147); conditions: higher = more signal;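 further: signal reflects streptavidin binding to arrayed compounds as a control protein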
[7] = probe aInhba binding on compound microarray – biochemical, small-molecule microarray, 635/667 nm fluorescence, primary screen (AID 1148); conditions: higher = more signal;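 further: score merges 667nm spot fluorescence with signal-to-noise for antibody binding to printed compounds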
Torsin-1A (Homo sapiens) [8] = biological target: Torsin-1A (Homo sapiens) (UniProt O14656); assay: TOR1A wild-type binding on microarray – cell lysate, small-molecule microarray, lysate, 635/667 nm, primary screen (AID 1149); conditions: COS7 hTOR1A-WT lysate, 635 nm fluorescence, higher = more signal
Torsin-1A (Homo sapiens) [9] = biological target: Torsin-1A (Homo sapiens) (UniProt O14656); assay: torsin A mutant lysate binding on microarrays – cell lysate, small-molecule microarray, COS7 lysate, 635/667 nm fluorescence, primary screen (AID 1150); conditions: COS7 hTOR1A mutant lysate, 635 nm fluorescence, higher = more signal;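 further: score pools 667 nm emission and signal to noise measuring lysate protein binding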
[10] = test system: Sonic hedgehog protein (Shh); assay: Sonic hedgehog microarray binding compounds – biochemical, small-molecule microarray, 635/667 nm fluorescence, primary screen (AID 1151); conditions: 635 nm fluorescence, higher = more signal;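 further: Shh protein binding to compounds spotted on small-molecule microarray slides; score combines spot fluorescence intensity with signal-to-noise across triplicate slides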
[11] = optical density shifts of acrAB sulA E. coli – strain DRC41, OD650, 48 h, E. coli filamentation inducer project, primary screen (AID 1152); conditions: higher = more signal, called active from +8 up or from −8 down;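 further: E. coli MC1000 strain DRC41 lacking acrAB efflux pump and sulA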
[12] = probe aLefty1 binding on compound microarray – biochemical, small-molecule microarray, 635/667 nm fluorescence, primary screen (AID 1153); conditions: higher = more signal;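 further: score merges spot fluorescence with signal-to-noise ratio from the scanned slide images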
[13] = plasmodial surface anion channel blockers, osmotic lysis – cell-based, P. falciparum Indochina, OD700, 1 h, primary screen (AID 1154); conditions: P. falciparum Indochina infected RBC osmotic lysis, higher = more signal, called active from +8 up or from −8 down
[14] = plasmodial surface anion channel blockers, osmotic lysis – cell-based, P. falciparum Indochina, OD700, 2 h, primary screen (AID 1155);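 further: lysis reports solute entry through the parasite surface anion channel PSAC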; conditions: P. falciparum Indochina infected erythrocytes, higher = more signal, called active from +8 up or from −8 down
[15] = changes in parasitized red cell lysis, either direction – P. falciparum Indochina, OD700, 3 h, PSAC antagonist project, primary screen (AID 1156); conditions: P. falciparum-infected erythrocytes, osmotic lysis, higher = more signal, called active from +8 up or from −8 down
[16] = plasmodial surface anion channel blockers, osmotic lysis – cell-based, P. falciparum Indochina, OD700, 18 h, primary screen (AID 1157); conditions: P. falciparum Indochina infected erythrocytes, osmotic lysis OD700, 18 h; higher = more signal, called active from +8 up or from −8 down
[17] = S6 kinase pathway phospho-S6 level changes – cell-based, A549, cytoblot, luminescence, serum-stimulated, primary screen (AID 1158); conditions: 5 h, higher = more signal;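 further: serum-stimulated A549 lung adenocarcinoma cells; signal is phosphorylated S6 detected by cytoblot immunostaining with HRP secondary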
[18] = biological target: NADPH oxidase 2 (Homo sapiens) (UniProt P04839); assay: compounds shifting NOX2 Amplex Red fluorescence – cell-based, HEK293-NOX2, PMA-stimulated, NOX inhibitor project, primary screen (AID 1159); conditions: 45 min, higher = more signal, called active from +8 up or from −8 down; further: test concentration not given here
[19] = biological target: NADPH oxidase 4 (Homo sapiens) (UniProt Q9NPH5); assay: compounds shifting NOX4 Amplex Red fluorescence – cell-based, HEK293-NOX4, tetracycline-induced, NOX inhibitor project, primary screen (AID 1160); conditions: HEK293-NOX4, Amplex Red H2O2 fluorescence, 45 min; higher = more signal, called active from +8 up or from −8 down
[20] = biological target: NADPH oxidase 5 (Homo sapiens) (UniProt Q96PH1); assay: compounds shifting NOX5 Amplex Red fluorescence – cell-based, HEK293-NOX5, NOX inhibitor project, primary screen (AID 1161); conditions: HEK293-NOX5, ionomycin, 45 min, higher = more signal
NADPH oxidase 5 (Homo sapiens), sequence (Q96PH1 whole entry, looked up): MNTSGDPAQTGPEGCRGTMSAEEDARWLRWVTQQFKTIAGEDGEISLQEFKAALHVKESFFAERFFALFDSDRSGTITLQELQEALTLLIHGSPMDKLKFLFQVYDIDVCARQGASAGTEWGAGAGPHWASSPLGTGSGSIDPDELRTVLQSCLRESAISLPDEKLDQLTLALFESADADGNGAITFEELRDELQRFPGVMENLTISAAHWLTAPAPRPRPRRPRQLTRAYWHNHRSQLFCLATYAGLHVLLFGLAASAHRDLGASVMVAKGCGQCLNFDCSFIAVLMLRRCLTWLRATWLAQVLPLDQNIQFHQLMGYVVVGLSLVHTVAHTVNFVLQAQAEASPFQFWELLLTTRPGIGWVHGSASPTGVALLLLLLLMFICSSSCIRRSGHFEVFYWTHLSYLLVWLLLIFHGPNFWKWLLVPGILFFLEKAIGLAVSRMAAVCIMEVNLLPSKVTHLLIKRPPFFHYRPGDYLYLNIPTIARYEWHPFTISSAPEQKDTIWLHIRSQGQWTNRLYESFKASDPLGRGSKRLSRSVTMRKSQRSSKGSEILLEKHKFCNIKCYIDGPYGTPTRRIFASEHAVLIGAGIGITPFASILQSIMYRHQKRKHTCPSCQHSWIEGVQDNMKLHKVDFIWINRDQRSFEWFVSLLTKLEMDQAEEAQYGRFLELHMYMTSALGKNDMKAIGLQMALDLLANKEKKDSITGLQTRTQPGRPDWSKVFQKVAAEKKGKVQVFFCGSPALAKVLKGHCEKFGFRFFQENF

NADPH oxidase 4 (Homo sapiens), sequence (Q9NPH5 whole entry, looked up): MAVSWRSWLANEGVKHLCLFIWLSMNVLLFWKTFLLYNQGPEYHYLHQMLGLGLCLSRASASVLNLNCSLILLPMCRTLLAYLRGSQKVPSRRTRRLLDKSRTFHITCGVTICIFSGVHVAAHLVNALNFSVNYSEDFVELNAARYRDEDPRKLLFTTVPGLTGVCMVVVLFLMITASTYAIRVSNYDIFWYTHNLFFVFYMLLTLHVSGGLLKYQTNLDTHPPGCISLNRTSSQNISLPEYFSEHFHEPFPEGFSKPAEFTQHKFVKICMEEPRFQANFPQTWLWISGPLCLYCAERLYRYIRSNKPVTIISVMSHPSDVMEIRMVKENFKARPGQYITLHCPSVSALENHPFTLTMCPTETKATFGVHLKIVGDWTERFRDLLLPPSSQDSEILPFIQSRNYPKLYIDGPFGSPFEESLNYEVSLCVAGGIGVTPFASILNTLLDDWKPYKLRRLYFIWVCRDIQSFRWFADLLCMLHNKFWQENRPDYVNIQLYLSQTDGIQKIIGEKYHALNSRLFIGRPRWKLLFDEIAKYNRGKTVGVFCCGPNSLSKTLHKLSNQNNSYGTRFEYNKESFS
Streptavidin (Streptomyces avidinii), sequence (P22629 whole entry, looked up): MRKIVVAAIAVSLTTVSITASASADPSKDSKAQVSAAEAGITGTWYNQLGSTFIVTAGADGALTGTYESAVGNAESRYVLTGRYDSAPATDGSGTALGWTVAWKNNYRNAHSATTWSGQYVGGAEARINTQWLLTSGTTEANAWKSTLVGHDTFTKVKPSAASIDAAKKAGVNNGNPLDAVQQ
NADPH oxidase 2 (Homo sapiens), sequence (P04839 whole entry, looked up): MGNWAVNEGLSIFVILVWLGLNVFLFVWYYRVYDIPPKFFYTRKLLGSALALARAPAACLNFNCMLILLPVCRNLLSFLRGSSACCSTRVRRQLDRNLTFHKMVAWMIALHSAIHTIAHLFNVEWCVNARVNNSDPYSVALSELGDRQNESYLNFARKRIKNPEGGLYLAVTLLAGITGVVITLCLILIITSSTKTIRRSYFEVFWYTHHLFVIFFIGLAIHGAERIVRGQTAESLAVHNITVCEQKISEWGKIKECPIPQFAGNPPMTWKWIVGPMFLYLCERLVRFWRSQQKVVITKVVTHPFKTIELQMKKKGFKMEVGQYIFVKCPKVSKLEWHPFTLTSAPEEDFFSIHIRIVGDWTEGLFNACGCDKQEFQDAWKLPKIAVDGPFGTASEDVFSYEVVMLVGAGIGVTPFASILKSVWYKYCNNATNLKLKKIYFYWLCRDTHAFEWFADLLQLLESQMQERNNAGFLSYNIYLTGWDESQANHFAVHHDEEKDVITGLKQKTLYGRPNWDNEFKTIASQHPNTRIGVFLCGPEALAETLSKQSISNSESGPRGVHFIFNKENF
Torsin-1A (Homo sapiens), sequence (O14656 whole entry, looked up): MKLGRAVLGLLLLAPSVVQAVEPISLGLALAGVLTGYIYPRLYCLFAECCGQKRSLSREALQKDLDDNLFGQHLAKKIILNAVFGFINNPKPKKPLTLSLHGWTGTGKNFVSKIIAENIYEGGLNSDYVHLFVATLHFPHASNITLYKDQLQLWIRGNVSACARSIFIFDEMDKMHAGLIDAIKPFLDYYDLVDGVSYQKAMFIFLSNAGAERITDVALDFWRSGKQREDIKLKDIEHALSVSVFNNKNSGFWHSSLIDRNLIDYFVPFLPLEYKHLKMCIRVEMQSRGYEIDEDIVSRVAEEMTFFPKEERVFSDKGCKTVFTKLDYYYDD

In the case of `O=C(O)[C@H]1C[C@H]2C(=O)N3CCC[C@H]3C(=O)N2[C@H]1c1cccc(OCCO)c1`, the composite z-score [1] is reported as 0.188, the z-score [2] is reported as -0.716 (inactive) and the z-score [3] is reported as 0.0521 (inactive). For the same compound, the z-score [4] was 0.818 (inactive), the z-score [5] was 0.0548 (inactive) and the composite z-score [6] was -0.0748. The composite z-score [7] was -0.154, the composite z-score (Torsin-1A (Homo sapiens) [8]) was 0.847 and the composite z-score (Torsin-1A (Homo sapiens) [9]) was 1.57. The composite z-score [10] was 0.643, the z-score [11] was 0.71 (inactive) and the composite z-score [12] was -0.017. For the same compound, the z-score [13] was 6.65 (inactive), the z-score [14] was 1.08 (inactive) and the z-score [15] was -1.69 (inactive). The z-score [16] was 0.619 (inactive), the z-score [17] was 0.557 and the z-score [18] was -0.117 (inactive). The z-score [19] was -0.0548 (inactive) and the z-score [20] was 1.24.

In the case of `NC(N)=NCc1cn(CCc2c[nH]c3ccccc23)nn1`, the composite z-score [1] is reported as 0.131, the z-score [2] is reported as -0.343 (inactive) and the z-score [3] is reported as 0.845 (inactive). The z-score [4] was -0.0989 (inactive), the z-score [5] was 0.0771 (inactive) and the composite z-score [6] was 0.294. It also gave a composite z-score [7] of 0.0275, a composite z-score (Torsin-1A (Homo sapiens) [8]) of 0.607 and a composite z-score (Torsin-1A (Homo sapiens) [9]) of 0.734. The composite z-score [10] was 1.54, the z-score [11] was -0.75 (inactive) and the composite z-score [12] was -0.151. For the same compound, the z-score [13] was 0.488 (inactive), the z-score [14] was 0.078 (inactive) and the z-score [15] was 0.0119 (inactive). The z-score [16] was 0.114 (inactive), the z-score [17] was -0.583 and the z-score [18] was -0.00385 (inactive). For the same compound, the z-score [19] was 0.0455 (inactive) and the z-score [20] was -3.95.

For `CC(C)C[C@@H]1NC(=O)[C@H]2C[C@@H](C(=O)NCCCCCC[N+](C)(C)C)[C@@H](c3cccc(OCCO)c3)N2C1=O`, the composite z-score [1] was -0.0449, the z-score [2] was -0.192 (inactive) and the z-score [3] was -0.616 (inactive). For the same compound, the z-score [4] was -0.256 (inactive), the z-score [5] was -0.139 (inactive) and the composite z-score [6] was -0.368. The composite z-score [7] was 0.0855, the composite z-score (Torsin-1A (Homo sapiens) [8]) was 0.126 and the composite z-score (Torsin-1A (Homo sapiens) [9]) was 0.62. For the same compound, the composite z-score [10] was 1.75, the z-score [11] was 0.898 (inactive) and the composite z-score [12] was -0.64. The z-score [13] was 6.18 (inactive), the z-score [14] was 0.596 (inactive) and the z-score [15] was 0.853 (inactive). For the same compound, the z-score [16] was 0.251 (inactive), the z-score [17] was -0.214 and the z-score [18] was 1.67 (inactive). For the same compound, the z-score [19] was 0.95 (inactive) and the z-score [20] was 1.3.

In the case of `NC(=O)N1C(=O)C2C(C1=O)C1C=C(c3ccc(CO)cc3)C2C(C2CC2)N1Cc1sc2ccccc2c1Cl` (stereo not given), the composite z-score [1] is reported as 0.323, the z-score [2] is reported as -3.73 (inactive) and the z-score [3] is reported as 0.447 (inactive). For the same compound, the z-score [4] was 4.42 (inactive), the z-score [5] was -1.63 (inactive) and the composite z-score [6] was 1.43. It also gave a composite z-score [7] of -0.0313, a composite z-score (Torsin-1A (Homo sapiens) [8]) of 1.19 and a composite z-score (Torsin-1A (Homo sapiens) [9]) of 0.83. For the same compound, the composite z-score [10] was 1.38, the z-score [11] was 0.421 (inactive) and the composite z-score [12] was 0.317. The z-score [13] was 17.8 (active), the z-score [14] was 3.88 (inactive) and the z-score [15] was 0.777 (inactive). The z-score [16] was 1.39 (inactive), the z-score [17] was -0.436 and the z-score [18] was 2.51 (inactive). The z-score [19] was -0.148 (inactive) and the z-score [20] was -0.568.

For `C=CCOC(=O)[C@@H]1[C@H]2C(=O)O[C@H](c3ccccc3)[C@H](c3ccccc3)N2[C@H](c2ccc(OCCOC(=O)[C@H]3C[C@H]4C(=O)N[C@@H](CCCCN(C)C)C(=O)N4[C@H]3c3cccc(OCCO)c3)cc2)[C@@]12C(=O)Nc1ccc(I)cc12`, the composite z-score [1] was 0.402, the z-score [2] was -0.015 (inactive) and the z-score [3] was 0.172 (inactive). The z-score [4] was -0.801 (inactive), the z-score [5] was 0.387 (inactive) and the composite z-score [6] was 0.458. The composite z-score [7] was 0.019, the composite z-score (Torsin-1A (Homo sapiens) [8]) was 1.61 and the composite z-score (Torsin-1A (Homo sapiens) [9]) was 1.52. For the same compound, the composite z-score [10] was 2.05, the z-score [11] was -0.142 (inactive) and the composite z-score [12] was 0.0665. The z-score [13] was 1.19 (inactive), the z-score [14] was 1.16 (inactive) and the z-score [15] was -1.08 (inactive). The z-score [16] was 0.865 (inactive), the z-score [17] was -0.714 and the z-score [18] was 1.53 (inactive). For the same compound, the z-score [19] was 1.18 (inactive) and the z-score [20] was 1.29.

In the case of `C=CCN1C(=O)[C@@]2(O[C@@H](CCn3cc([C@H](O)c4ccccc4)nn3)[C@H]([Si](C)(C)c3ccc(OC)cc3)[C@H]2C)c2ccccc21`, the composite z-score [1] is reported as 0.351, the z-score [2] is reported as -3.85 (inactive) and the z-score [3] is reported as 0.0526 (inactive). For the same compound, the z-score [4] was 3.9 (inactive), the z-score [5] was -0.448 (inactive) and the composite z-score [6] was -0.0664. The composite z-score [7] was 0.134, the composite z-score (Torsin-1A (Homo sapiens) [8]) was -0.0628 and the composite z-score (Torsin-1A (Homo sapiens) [9]) was -0.168. For the same compound, the composite z-score [10] was 1.7, the z-score [11] was 0.508 (inactive) and the composite z-score [12] was 0.276. The z-score [13] was 7.57 (inactive), the z-score [14] was 1.93 (inactive) and the z-score [15] was 1.04 (inactive). For the same compound, the z-score [16] was 0.916 (inactive), the z-score [17] was 0.32 and the z-score [18] was 0.997 (inactive). For the same compound, the z-score [19] was 0.99 (inactive) and the z-score [20] was -1.6.

In the case of `NC(=O)NCC#Cc1ccc2c(c1)[C@]1(C(=O)N2)[C@H](c2ccc(O)cc2)N2[C@H](c3ccccc3)[C@H](c3ccccc3)OC(=O)[C@H]2[C@@H]1C(=O)Nc1nc2ccccc2s1`, the composite z-score [1] is reported as 0.303, the z-score [2] is reported as -0.623 (inactive) and the z-score [3] is reported as -1.41 (inactive). The z-score [4] was -0.788 (inactive), the z-score [5] was -0.988 (inactive) and the composite z-score [6] was 0.106. The composite z-score [7] was -0.0018, the composite z-score (Torsin-1A (Homo sapiens) [8]) was 0.374 and the composite z-score (Torsin-1A (Homo sapiens) [9]) was -0.0346. For the same compound, the composite z-score [10] was 1.09, the z-score [11] was 0.589 (inactive) and the composite z-score [12] was 0.127. For the same compound, the z-score [13] was 3.28 (inactive), the z-score [14] was 2.86 (inactive) and the z-score [15] was 0.904 (inactive). The z-score [16] was 2.09 (inactive), the z-score [17] was 0.0298 and the z-score [18] was 0.0666 (inactive). The z-score [19] was -1.01 (inactive) and the z-score [20] was 0.17.

For `COC(=O)c1c(CC[C@@H](CO)NC(=O)N[C@H](Cn2cc(-c3ccccc3C)nn2)C(C)C)oc(C(C)=O)c1C(=O)OC`, the composite z-score [1] was -0.338, the z-score [2] was -2.66 (inactive) and the z-score [3] was -0.673 (inactive). The z-score [4] was 1.5 (inactive), the z-score [5] was -0.644 (inactive) and the composite z-score [6] was -0.0581. It also gave a composite z-score [7] of -0.003, a composite z-score (Torsin-1A (Homo sapiens) [8]) of -0.123 and a composite z-score (Torsin-1A (Homo sapiens) [9]) of -0.171. For the same compound, the composite z-score [10] was -0.272, the z-score [11] was 0.206 (inactive) and the composite z-score [12] was -0.112. For the same compound, the z-score [13] was 0.791 (inactive), the z-score [14] was -0.0484 (inactive) and the z-score [15] was 1.56 (inactive). The z-score [16] was -0.52 (inactive), the z-score [17] was 1.29 and the z-score [18] was -3.2 (inactive). For the same compound, the z-score [19] was -2.16 (inactive) and the z-score [20] was -1.77.
